Compound activity from PubChem BioAssay.
PglD inh: blocks C. jejuni PglD acetyltransferase activity. AID 602405. inhibition, % at 12.5 µM. hit rate 0.098% among 360,000. purified PglD enzyme, DTNB colorimetric CoA detection; in the data active = inhibition above about 16%, passing the limit was not always enough
ERp5 block: ERp5 (human) disulfide isomerase inhibition | Q15084 | ERp5 insulin aggregation, absorbance 650 nm, 90 min | inhibition, % at 9.99 µM | hit rate 0.05% among 350,000 | AID 651711;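 active = mean replicate inhibition above about 25%, with every replicate also reaching it, limit read from the data, passing the limit was not always enough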
Target sequence (Q15084 whole entry, looked up): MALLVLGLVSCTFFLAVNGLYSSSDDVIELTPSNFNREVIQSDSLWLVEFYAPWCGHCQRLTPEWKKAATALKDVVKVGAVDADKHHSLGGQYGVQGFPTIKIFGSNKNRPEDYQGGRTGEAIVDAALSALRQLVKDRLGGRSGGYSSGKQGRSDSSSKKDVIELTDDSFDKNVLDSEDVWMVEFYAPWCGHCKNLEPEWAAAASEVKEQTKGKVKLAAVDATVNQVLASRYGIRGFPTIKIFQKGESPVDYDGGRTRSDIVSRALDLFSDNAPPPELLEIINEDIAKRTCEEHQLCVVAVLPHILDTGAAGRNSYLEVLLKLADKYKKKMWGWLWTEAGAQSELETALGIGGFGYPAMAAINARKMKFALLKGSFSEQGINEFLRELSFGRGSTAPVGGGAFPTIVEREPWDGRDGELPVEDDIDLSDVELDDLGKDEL
PDI inh: inhibitors of human protein disulfide isomerase; PDI insulin aggregation turbidity, A650, 90 min; inhibition, % at 10 µM; hit rate 0.052% among 350,000; AID 588391;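 active = mean inhibition across replicates of 30% or more, whatever share of single replicates reach that level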
ARNT TACC3 PPI: disrupts binding between human ARNT and TACC3; hit rate 0.66% among 390,000; AlphaScreen His-ARNT PAS-B/GST-TACC3 binding, luminescence; TACC3 fragment carries E629A point mutation; Q9Y6A5; inhibition, % at 9.99 µM;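 active = mean inhibition of replicates at least 50% and at least half of replicates each reaching 50%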
CendR NRP1 mod: NRP-1/CendR interaction modulation; O14786; FAM-RPARPAR peptide binding to NRP-1, fluorescence polarization; inhibition, % at 25 µM; hit rate 0.85% among 360,000; AID 602438;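 active = inhibition or corrected inhibition above about 18%, plus a signal ratio from 0.5 to 1.5, limit read from the data, passing the limit was not always enough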
ALR H2O2 inh: inhibitors of human sulfhydryl oxidase ALR; purified ALR, DTT oxidation, H2O2 HRP-luminol luminescence; inhibition, % (no concentration beside the values); P55789; AID 485317; hit rate 3.8% among 290,000;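 active = mean replicate inhibition above about 79%, with every replicate also reaching it, limit read from the data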
Hits are given with their value; - = inactive; ? = inconclusive; . = no result shown; ! = not confirmed by another sample. Many of the other results were omitted from the sample, so hits are more common in it than they were.

SMILES | PglD inh | ERp5 block | PDI inh | ARNT TACC3 PPI | CendR NRP1 mod | ALR H2O2 inh
O=C(NNC(=S)Nc1ccc(Br)cc1)c1ccccc1 | - | - | - | - | - | 97
C/C(=N\NC(=O)CSCc1ccccc1Cl)c1cc(O)ccc1O | . | - | - | - | - | 98.3
Cc1ccc(S(=O)(=O)NCC(=O)N(c2ccccc2)C(C(=O)NCc2ccccc2)c2ccco2)cc1 (centres undefined) | - | - | - | - | 29 | .
Cc1cccc(-n2c(-c3ccncc3)n[nH]c2=S)c1 | - | . | - | - | - | 91
O=C(C[C@H]1CC[C@H]2[C@@H](COC[C@@H](O)CN2Cc2nccs2)O1)NCc1ccc(Cl)cc1 | - | - | . | - | . | .
O=C(O)[C@H]1[C@H](CO)[C@H]2Cn3c(ccc(-c4ccccc4)c3=O)[C@H]2N1CCc1ccccc1 | - | . | . | . | . | .
C/C=C/c1cnc2c(c1)C(=O)N([C@@H](C)CO)C[C@@H](C)[C@H](CN(C)Cc1cccc(C(=O)O)c1)O2 | - | - | . | - | . | .
O=C(c1ccc(F)cc1)N1CC(=O)N2[C@H](CO)[C@@H](c3ccc(C#Cc4ccc(F)cc4)cc3)[C@@H]2C1 | . | - | . | . | . | .
CCOc1ccc(Nc2nc3ccccc3n2C)cc1 | - | - | - | - | - | 94
COC(=O)CCCC1=CC2=C(c3ccccc3)C(=O)C(C)(OC(=O)C3CCCC3)C(=O)C2=CN1C1CCCC1 (centres undefined) | - | - | - | - | 30 | -
COc1ccccc1/C=C1\SC(=S)N(Nc2nc(C)cc(C)n2)C1=O | - | . | - | - | - | -
CCCn1nc2cc(C(=O)NCc3ccc4c(c3)OCO4)ccc2c1OCC | - | ? | - | - | - | -
O=C(Nc1ccc2c(c1)OCCO2)N1CCN(c2ccccc2)CC1 | - | . | - | - | - | 91
C[C@H](CO)N1C[C@H](C)[C@@H](CN(C)Cc2ccc(Cl)c(Cl)c2)Oc2ccc(NC(=O)C3CC3)cc2CC1=O | - | - | . | - | . | .
Cc1noc(C)c1C(=O)N1CCC1(C)C(=O)NS(=O)(=O)c1ccc(Cl)cc1 (centres undefined) | - | - | - | . | - | .
C[C@H](CO)N1C[C@H](C)[C@H](CN(C)C(=O)Cc2cccnc2)Oc2ncc(C#Cc3ccccc3F)cc2C1=O | - | - | . | - | . | .
CC(=O)Nc1cccc(Oc2nc(-c3ccccn3)nc3ccccc23)c1 | - | - | - | 48 | - | -
COc1ccc2nc(Nc3ccc4c(c3)OCO4)sc2c1 | - | . | - | - | - | .
O=C(CSc1nnc(-c2cnccn2)n1Cc1ccco1)c1ccccc1 | - | . | - | . | - | 87
N/N=C(\c1ccccc1)c1cc(Cl)ccc1N | - | - | - | - | - | -
C[C@H](CO)N1C[C@H](C)[C@H](CN(C)C(=O)Nc2ccc(C(F)(F)F)cc2)Oc2ccc(NC(=O)NC3CCCCC3)cc2CC1=O | - | - | . | - | . | .
CCC(=O)Nc1ccc(NC(=O)c2ccc3c(c2)OCO3)cc1 | - | . | - | - | - | -
O=C(C[C@H]1CC[C@@H](NS(=O)(=O)c2ccc(F)cc2)[C@@H](CO)O1)NC1CCCCC1 | - | - | . | - | . | .
CN(C)CC(=O)Nc1ccc2c(c1)[C@H]1C[C@@H](CC(=O)NCCc3ccccc3)O[C@@H](CO)[C@H]1O2 | - | - | . | - | . | .
O=C(NC(=S)NNC(=O)c1cccs1)c1ccco1 | - | . | - | - | - | 97.1
SMILES | PglD inh | ERp5 block | PDI inh | ARNT TACC3 PPI | CendR NRP1 mod | ALR H2O2 inh
O=C(CCC1N=C2c3ccccc3N=C(SCc3cccc(Cl)c3)N2C1=O)NCc1ccco1 (centres undefined) | - | . | - | - | - | -
CCOc1cc(/C=N/n2c(C)nnc2C)ccc1O | - | - | - | - | - | 94
Cc1ccc(NC(=S)N/C(=N/S(=O)(=O)c2ccccc2)c2ccccc2)cc1 | - | - | - | - | 22! | -
Cc1ccc(S(=O)(=O)Nc2cccc3ncccc23)s1 | - | - | - | 70 | - | -
CC(=O)Nc1ccc(NC2CCCCC2NS(=O)(=O)c2ccccc2)cc1 (centres undefined) | - | - | - | - | - | 99
Cc1ccc(-c2cnc(SCCNC(=O)c3ccco3)[nH]2)cc1 | - | - | - | - | - | 93.6
Brc1ccc(-c2ncc3ccccn23)cc1 | - | - | - | - | - | 88.6
CC1(C)CCc2cc(-c3ccnc(=S)[nH]3)ccc2O1 | . | - | - | - | - | 100
